Substitutions are numbered along the chain they refer to.
What was measured:
Test in all cases: PBM; 200 nM protein, PBS
Conditions in all cases: dsDNA, one strand shown
VENTX [1] = target: T1, VENTX (Homo sapiens, UniProt O95231 78-163, R121Q)
T1 sequence: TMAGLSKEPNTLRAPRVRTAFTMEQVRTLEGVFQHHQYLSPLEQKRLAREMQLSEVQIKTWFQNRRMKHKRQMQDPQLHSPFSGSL

VENTX [2] = target: T2, VENTX (Homo sapiens, UniProt O95231 78-163)
T2 sequence: T1 sequence with Q44R

HOXC9 [3] = target: HOXC9 (Homo sapiens, UniProt P31274 178-260, K195R)
PAX4 [4] = target: T3, PAX4 (Homo sapiens, UniProt O43316 9-242, R200K)
T3 sequence: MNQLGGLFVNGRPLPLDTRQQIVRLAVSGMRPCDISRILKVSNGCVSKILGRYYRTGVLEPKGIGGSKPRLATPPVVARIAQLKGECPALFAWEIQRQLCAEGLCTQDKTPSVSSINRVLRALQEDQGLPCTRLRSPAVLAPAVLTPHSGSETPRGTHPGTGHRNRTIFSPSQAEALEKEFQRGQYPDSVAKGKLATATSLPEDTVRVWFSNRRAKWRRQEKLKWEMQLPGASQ

HOXC9 [5] = target: HOXC9 (Homo sapiens, UniProt P31274 178-260)
HOXC9 [6] = target: HOXC9 (Homo sapiens, UniProt P31274 178-260, R193K)
PAX4 [7] = target: T4, PAX4 (Homo sapiens, UniProt O43316 9-242, R227W)
T4 sequence: T3 sequence with K192R, R219W

VENTX [8] = target: T5, VENTX (Homo sapiens, UniProt O95231 78-163, Y115F)
T5 sequence: T1 sequence with Y38F, Q44R

HOXB6 [9] = target: HOXB6 (Homo sapiens, UniProt P17509 132-218, K202E)
HOXA2 [10] = target: HOXA2 (Homo sapiens, UniProt O43364 129-215, R185T)
HOXA2 [11] = target: HOXA2 (Homo sapiens, UniProt O43364 129-215, R185K)
VAX1 [12] = target: VAX1 (Homo sapiens, UniProt Q5SQQ9 86-172)
HOXC9 [13] = target: HOXC9 (Homo sapiens, UniProt P31274 178-260, R222W)
VAX1 [14] = target: VAX1 (Homo sapiens, UniProt Q5SQQ9 86-172, T142I)
HOXA2 [15] = target: HOXA2 (Homo sapiens, UniProt O43364 129-215, Y150S)
HOXA2 [16] = target: HOXA2 (Homo sapiens, UniProt O43364 129-215)
VAX1 [17] = target: VAX1 (Homo sapiens, UniProt Q5SQQ9 86-172, K157R)
HOXB6 [18] = target: HOXB6 (Homo sapiens, UniProt P17509 132-218)
HOXA4 [19] = target: HOXA4 (Homo sapiens, UniProt Q00056 201-287, W262R)
HOXA4 [20] = target: HOXA4 (Homo sapiens, UniProt Q00056 201-287, R217L)
HOXA4 [21] = target: HOXA4 (Homo sapiens, UniProt Q00056 201-287)
HOXA4 [22] = target: HOXA4 (Homo sapiens, UniProt Q00056 201-287, W262F)
HOXB9 [23] = target: HOXB9 (Homo sapiens, UniProt P17482 171-250, T197M)
HOXA7 [24] = target: HOXA7 (Homo sapiens, UniProt P31268 116-202)
HOXC10 [25] = target: HOXC10 (Homo sapiens, UniProt Q9NYD6 254-340)
HOXB9 [26] = target: HOXB9 (Homo sapiens, UniProt P17482 171-250)
HOXC10 [27] = target: HOXC10 (Homo sapiens, UniProt Q9NYD6 254-340, K271E)
HOXB9 [28] = target: HOXB9 (Homo sapiens, UniProt P17482 171-250, R186Q)
HOXA7 [29] = target: HOXA7 (Homo sapiens, UniProt P31268 116-202, W177C)
Chain of HOXA7 (Homo sapiens, UniProt P31268 116-202, W177C) (P31268 116-202 W177C): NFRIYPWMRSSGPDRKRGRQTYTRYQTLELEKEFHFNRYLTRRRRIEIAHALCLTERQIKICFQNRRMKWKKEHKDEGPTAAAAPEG

Chain of HOXC9 (Homo sapiens, UniProt P31274 178-260) (P31274 178-260): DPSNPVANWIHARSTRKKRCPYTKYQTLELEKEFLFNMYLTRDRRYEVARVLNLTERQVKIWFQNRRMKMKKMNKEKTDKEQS
Chain of HOXC9 (Homo sapiens, UniProt P31274 178-260, R193K) (P31274 178-260 R193K): as the sequence (P31274 178-260) above, with R16K counted along it
Chain of HOXC9 (Homo sapiens, UniProt P31274 178-260, K195R) (P31274 178-260 K195R): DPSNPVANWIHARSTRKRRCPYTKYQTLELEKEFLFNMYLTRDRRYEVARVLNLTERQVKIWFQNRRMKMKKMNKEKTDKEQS
Chain of HOXC9 (Homo sapiens, UniProt P31274 178-260, R222W) (P31274 178-260 R222W): as the sequence (P31274 178-260) above, with R45W counted along it
Chain of HOXB6 (Homo sapiens, UniProt P17509 132-218, K202E) (P17509 132-218 K202E): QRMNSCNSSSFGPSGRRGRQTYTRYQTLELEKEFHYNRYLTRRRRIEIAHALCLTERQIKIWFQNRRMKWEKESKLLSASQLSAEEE
Chain of HOXB6 (Homo sapiens, UniProt P17509 132-218) (P17509 132-218): as the sequence (P17509 132-218 K202E) above, with E71K counted along it
Chain of HOXB9 (Homo sapiens, UniProt P17482 171-250) (P17482 171-250): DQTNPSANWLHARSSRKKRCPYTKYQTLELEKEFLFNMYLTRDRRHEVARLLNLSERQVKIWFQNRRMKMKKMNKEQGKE
Chain of VAX1 (Homo sapiens, UniProt Q5SQQ9 86-172, K157R) (Q5SQQ9 86-172 K157R): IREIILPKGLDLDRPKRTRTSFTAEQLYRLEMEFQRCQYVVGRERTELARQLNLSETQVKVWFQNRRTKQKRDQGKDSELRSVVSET
Chain of HOXC10 (Homo sapiens, UniProt Q9NYD6 254-340, K271E) (Q9NYD6 254-340 K271E): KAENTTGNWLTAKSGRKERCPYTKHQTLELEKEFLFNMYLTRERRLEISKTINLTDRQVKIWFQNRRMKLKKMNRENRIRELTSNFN
Chain of HOXA4 (Homo sapiens, UniProt Q00056 201-287, W262F) (Q00056 201-287 W262F): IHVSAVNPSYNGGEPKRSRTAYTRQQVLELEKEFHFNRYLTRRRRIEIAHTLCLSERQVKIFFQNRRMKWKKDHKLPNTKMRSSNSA
Chain of HOXA4 (Homo sapiens, UniProt Q00056 201-287) (Q00056 201-287): as the sequence (Q00056 201-287 W262F) above, with F62W counted along it
Chain of HOXA4 (Homo sapiens, UniProt Q00056 201-287, R217L) (Q00056 201-287 R217L): as the sequence (Q00056 201-287 W262F) above, with R17L, F62W counted along it
Chain of HOXC10 (Homo sapiens, UniProt Q9NYD6 254-340) (Q9NYD6 254-340): as the sequence (Q9NYD6 254-340 K271E) above, with E18K counted along it
Chain of HOXA2 (Homo sapiens, UniProt O43364 129-215) (O43364 129-215): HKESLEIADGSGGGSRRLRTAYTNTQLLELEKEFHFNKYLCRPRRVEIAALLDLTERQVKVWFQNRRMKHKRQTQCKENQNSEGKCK
Chain of VAX1 (Homo sapiens, UniProt Q5SQQ9 86-172) (Q5SQQ9 86-172): as the sequence (Q5SQQ9 86-172 K157R) above, with R72K counted along it
Chain of HOXA2 (Homo sapiens, UniProt O43364 129-215, R185T) (O43364 129-215 R185T): as the sequence (O43364 129-215) above, with R57T counted along it
Chain of HOXA2 (Homo sapiens, UniProt O43364 129-215, Y150S) (O43364 129-215 Y150S): as the sequence (O43364 129-215) above, with Y22S counted along it
Chain of HOXB9 (Homo sapiens, UniProt P17482 171-250, T197M) (P17482 171-250 T197M): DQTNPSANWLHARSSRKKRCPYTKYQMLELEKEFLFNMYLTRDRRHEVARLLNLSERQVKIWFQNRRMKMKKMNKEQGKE
Chain of HOXA7 (Homo sapiens, UniProt P31268 116-202) (P31268 116-202): as the sequence (P31268 116-202 W177C) above, with C62W counted along it
Chain of HOXA4 (Homo sapiens, UniProt Q00056 201-287, W262R) (Q00056 201-287 W262R): as the sequence (Q00056 201-287 W262F) above, with F62R counted along it
Chain of HOXA2 (Homo sapiens, UniProt O43364 129-215, R185K) (O43364 129-215 R185K): as the sequence (O43364 129-215) above, with R57K counted along it
Chain of VAX1 (Homo sapiens, UniProt Q5SQQ9 86-172, T142I) (Q5SQQ9 86-172 T142I): as the sequence (Q5SQQ9 86-172 K157R) above, with T57I, R72K counted along it
Chain of HOXB9 (Homo sapiens, UniProt P17482 171-250, R186Q) (P17482 171-250 R186Q): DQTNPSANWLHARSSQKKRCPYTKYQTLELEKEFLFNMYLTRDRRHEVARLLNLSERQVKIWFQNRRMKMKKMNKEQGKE

For GTATTAAA, the binding signal (VENTX [1]) was 9.94 upbm affinity estimate (log intensity, higher = more binding, comparable within an allelic series) and the binding signal (VENTX [2]) was 10.3 upbm affinity estimate (log intensity, higher = more binding, comparable within an allelic series).

With ACGCATTA the binding signal (VENTX [1]) was 10.4 upbm affinity estimate (log intensity, higher = more binding, comparable within an allelic series), the binding signal (HOXC9 [3]) was 11.2 upbm affinity estimate (log intensity, higher = more binding, comparable within an allelic series) and the binding signal (PAX4 [4]) was 11.6 upbm affinity estimate (log intensity, higher = more binding, comparable within an allelic series). For the same sequence, the binding signal (HOXC9 [5]) was 11.2 upbm affinity estimate (log intensity, higher = more binding, comparable within an allelic series), the binding signal (HOXC9 [6]) was 11.2 upbm affinity estimate (log intensity, higher = more binding, comparable within an allelic series) and the binding signal (PAX4 [7]) was 10.9 upbm affinity estimate (log intensity, higher = more binding, comparable within an allelic series).

TAATGTGA was tested, and the binding signal (VENTX [1]) was 10.5 upbm affinity estimate (log intensity, higher = more binding, comparable within an allelic series).

With CCCCTCGG the binding signal (VENTX [1]) was 8.03 upbm affinity estimate (log intensity, higher = more binding, comparable within an allelic series), the binding signal (HOXC9 [3]) was 9.54 upbm affinity estimate (log intensity, higher = more binding, comparable within an allelic series) and the binding signal (VENTX [2]) was 7.93 upbm affinity estimate (log intensity, higher = more binding, comparable within an allelic series). For the same sequence, the binding signal (VENTX [8]) was 8.04 upbm affinity estimate (log intensity, higher = more binding, comparable within an allelic series), the binding signal (HOXB6 [9]) was 8.78 upbm affinity estimate (log intensity, higher = more binding, comparable within an allelic series) and the binding signal (HOXA2 [10]) was 7.19 upbm affinity estimate (log intensity, higher = more binding, comparable within an allelic series). The binding signal (HOXC9 [5]) was 9.64 upbm affinity estimate (log intensity, higher = more binding, comparable within an allelic series), the binding signal (HOXC9 [6]) was 9.54 upbm affinity estimate (log intensity, higher = more binding, comparable within an allelic series) and the binding signal (HOXA2 [11]) was 10.3 upbm affinity estimate (log intensity, higher = more binding, comparable within an allelic series). For the same sequence, the binding signal (VAX1 [12]) was 7.12 upbm affinity estimate (log intensity, higher = more binding, comparable within an allelic series), the binding signal (HOXC9 [13]) was 9.5 upbm affinity estimate (log intensity, higher = more binding, comparable within an allelic series) and the binding signal (VAX1 [14]) was 7.07 upbm affinity estimate (log intensity, higher = more binding, comparable within an allelic series). The binding signal (HOXA2 [15]) was 10.4 upbm affinity estimate (log intensity, higher = more binding, comparable within an allelic series), the binding signal (HOXA2 [16]) was 7.11 upbm affinity estimate (log intensity, higher = more binding, comparable within an allelic series) and the binding signal (VAX1 [17]) was 7.1 upbm affinity estimate (log intensity, higher = more binding, comparable within an allelic series). The binding signal (HOXB6 [18]) was 8.89 upbm affinity estimate (log intensity, higher = more binding, comparable within an allelic series).

In the case of GGGAGGAC, the binding signal (VENTX [1]) is reported as 8.23 upbm affinity estimate (log intensity, higher = more binding, comparable within an allelic series), the binding signal (HOXA4 [19]) is reported as 9.79 upbm affinity estimate (log intensity, higher = more binding, comparable within an allelic series) and the binding signal (VENTX [2]) is reported as 8.18 upbm affinity estimate (log intensity, higher = more binding, comparable within an allelic series). The binding signal (VENTX [8]) was 8.28 upbm affinity estimate (log intensity, higher = more binding, comparable within an allelic series), the binding signal (HOXA4 [20]) was 9.91 upbm affinity estimate (log intensity, higher = more binding, comparable within an allelic series) and the binding signal (HOXA4 [21]) was 10.1 upbm affinity estimate (log intensity, higher = more binding, comparable within an allelic series). The binding signal (HOXA4 [22]) was 9.92 upbm affinity estimate (log intensity, higher = more binding, comparable within an allelic series).

In the case of GCCATTAA, the binding signal (VENTX [1]) is reported as 11.8 upbm affinity estimate (log intensity, higher = more binding, comparable within an allelic series), the binding signal (HOXB9 [23]) is reported as 10.1 upbm affinity estimate (log intensity, higher = more binding, comparable within an allelic series) and the binding signal (HOXC9 [3]) is reported as 12.9 upbm affinity estimate (log intensity, higher = more binding, comparable within an allelic series). For the same sequence, the binding signal (VENTX [2]) was 12.3 upbm affinity estimate (log intensity, higher = more binding, comparable within an allelic series), the binding signal (HOXA7 [24]) was 11.9 upbm affinity estimate (log intensity, higher = more binding, comparable within an allelic series) and the binding signal (HOXC10 [25]) was 12.3 upbm affinity estimate (log intensity, higher = more binding, comparable within an allelic series). For the same sequence, the binding signal (VENTX [8]) was 11.6 upbm affinity estimate (log intensity, higher = more binding, comparable within an allelic series), the binding signal (HOXB6 [9]) was 10 upbm affinity estimate (log intensity, higher = more binding, comparable within an allelic series) and the binding signal (HOXB9 [26]) was 12.2 upbm affinity estimate (log intensity, higher = more binding, comparable within an allelic series). For the same sequence, the binding signal (HOXC9 [5]) was 13 upbm affinity estimate (log intensity, higher = more binding, comparable within an allelic series), the binding signal (HOXC9 [6]) was 12.8 upbm affinity estimate (log intensity, higher = more binding, comparable within an allelic series) and the binding signal (HOXC10 [27]) was 12.2 upbm affinity estimate (log intensity, higher = more binding, comparable within an allelic series). The binding signal (HOXB9 [28]) was 12 upbm affinity estimate (log intensity, higher = more binding, comparable within an allelic series), the binding signal (HOXC9 [13]) was 10.9 upbm affinity estimate (log intensity, higher = more binding, comparable within an allelic series) and the binding signal (HOXA7 [29]) was 8.78 upbm affinity estimate (log intensity, higher = more binding, comparable within an allelic series). For the same sequence, the binding signal (HOXB6 [18]) was 12.2 upbm affinity estimate (log intensity, higher = more binding, comparable within an allelic series).

Reference: paper PMC11006913
